Experimental data: the supplement of paper PMC10849652
Of roughly 7,900 targets only a part is listed; those with a hit were picked by preference. About 0.6% of all pairs of compound and target were hits.

Key:
Assay in all cases: log2 fold change, soluble protein after heating vs DMSO (PISA); higher = thermal stabilisation; K562 cells, 10 uM, 30 min; active = over 0.2 and 3.5 SD of the protein, either way, in both replicates (recomputed)
[1] = compound: COC1=CC=C(C=C1)CN2C=CC3=C2C=C(C=C3)C(=O)NO
Procedure, shortened: (§1)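 K562 cells at 2×10^6 cells/mL were treated for 30 min with 10 μM compound, and aliquots were heated for 3 min over 48°C-58°C before pooling. Extraction used PBS with 0.5% NP-40 at 4°C, and soluble protein was the supernatant after 21,000xg for 90 min, measured by TMTpro 16plex LC-MS/MS with channel sums equalised. Thermal stability values, relative to control samples and from duplicates, are log2 fold changes.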

filanesib = compound: CON(C)C(=O)N1N=C(c2cc(F)ccc2F)S[C@@]1(CCCN)c1ccccc1 [filanesib]
Procedure, shortened: as §1

zotarolimus = compound: CO[C@H]1C[C@@H]2CC[C@@H](C)[C@@](O)(O2)C(=O)C(=O)N2CCCC[C@H]2C(=O)O[C@H]([C@H](C)C[C@@H]2CC[C@H](n3cnnn3)[C@H](OC)C2)CC(=O)[C@H](C)/C=C(\C)[C@@H](O)[C@@H](OC)C(=O)[C@H](C)C[C@H](C)/C=C/C=C/C=C/1C [zotarolimus]
Procedure, shortened: as §1

idasanutlin = compound: COc1cc(C(=O)O)ccc1NC(=O)[C@@H]1N[C@@H](CC(C)(C)C)[C@](C#N)(c2ccc(Cl)cc2F)[C@H]1c1cccc(Cl)c1F [idasanutlin]
Procedure, shortened: as §1

alisertib = compound: COc1cc(Nc2ncc3c(n2)-c2ccc(Cl)cc2C(c2c(F)cccc2OC)=NC3)ccc1C(=O)O [alisertib]
Procedure, shortened: as §1

[2] = compound: COc1cc2nc(-c3cc(F)ccc3O)nc(N[C@@H]3CNC[C@H]3C(C)(C)O)c2cc1OC
Procedure, shortened: as §1

gefitinib = compound: COc1cc2ncnc(Nc3ccc(F)c(Cl)c3)c2cc1OCCCN1CCOCC1 [gefitinib]
Procedure, shortened: as §1

[3] = compound: COc1cccc2cc(-c3nc([C@H]4CC[C@H](C(=O)O)CC4)n4ncnc(N)c34)[nH]c12
Procedure, shortened: as §1

lapatinib = compound: CS(=O)(=O)CCNCc1ccc(-c2ccc3ncnc(Nc4ccc(OCc5cccc(F)c5)c(Cl)c4)c3c2)o1 [lapatinib]
Procedure, shortened: as §1

pictilisib = compound: CS(=O)(=O)N1CCN(Cc2cc3nc(-c4cccc5[nH]ncc45)nc(N4CCOCC4)c3s2)CC1 [pictilisib]
Procedure, shortened: as §1

Measured: log2 fold change

GNPAT (UniProt O15228)
Sequence of UniProt O15228 (O15228 whole entry, looked up): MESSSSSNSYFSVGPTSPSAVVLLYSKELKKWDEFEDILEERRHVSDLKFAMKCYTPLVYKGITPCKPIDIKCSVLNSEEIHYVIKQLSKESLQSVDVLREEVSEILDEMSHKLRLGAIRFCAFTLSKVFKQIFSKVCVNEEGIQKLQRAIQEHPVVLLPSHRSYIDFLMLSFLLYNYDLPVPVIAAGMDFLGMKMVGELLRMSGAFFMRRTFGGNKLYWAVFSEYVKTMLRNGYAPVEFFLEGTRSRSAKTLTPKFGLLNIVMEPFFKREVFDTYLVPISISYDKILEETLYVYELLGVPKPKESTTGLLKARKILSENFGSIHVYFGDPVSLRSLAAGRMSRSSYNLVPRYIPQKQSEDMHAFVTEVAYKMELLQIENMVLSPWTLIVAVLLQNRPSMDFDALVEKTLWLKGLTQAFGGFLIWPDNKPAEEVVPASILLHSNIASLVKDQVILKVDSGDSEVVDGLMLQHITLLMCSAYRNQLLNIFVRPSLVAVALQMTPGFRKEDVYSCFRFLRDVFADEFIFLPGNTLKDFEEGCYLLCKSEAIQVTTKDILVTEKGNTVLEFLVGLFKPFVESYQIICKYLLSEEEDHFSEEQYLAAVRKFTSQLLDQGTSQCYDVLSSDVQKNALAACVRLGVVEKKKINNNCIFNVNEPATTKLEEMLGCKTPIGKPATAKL
inactive: [1] 0.008 | filanesib -0.054 | zotarolimus 0.064 | idasanutlin -0.05 | alisertib -0.038 | [2] -0.022 | gefitinib 0.03 | [3] 0 | lapatinib 0.061 | pictilisib 0.148

GGT7 (UniProt Q9UJ14)
inactive: [1] 0.044 | filanesib 0.081 | zotarolimus -0.03 | idasanutlin -0.039 | alisertib -0.07 | [2] -0.098 | gefitinib 0.055 | [3] 0.05 | lapatinib -0.062 | pictilisib 0.143

HEXB (UniProt P07686)
Sequence of UniProt P07686 (P07686 whole entry, looked up): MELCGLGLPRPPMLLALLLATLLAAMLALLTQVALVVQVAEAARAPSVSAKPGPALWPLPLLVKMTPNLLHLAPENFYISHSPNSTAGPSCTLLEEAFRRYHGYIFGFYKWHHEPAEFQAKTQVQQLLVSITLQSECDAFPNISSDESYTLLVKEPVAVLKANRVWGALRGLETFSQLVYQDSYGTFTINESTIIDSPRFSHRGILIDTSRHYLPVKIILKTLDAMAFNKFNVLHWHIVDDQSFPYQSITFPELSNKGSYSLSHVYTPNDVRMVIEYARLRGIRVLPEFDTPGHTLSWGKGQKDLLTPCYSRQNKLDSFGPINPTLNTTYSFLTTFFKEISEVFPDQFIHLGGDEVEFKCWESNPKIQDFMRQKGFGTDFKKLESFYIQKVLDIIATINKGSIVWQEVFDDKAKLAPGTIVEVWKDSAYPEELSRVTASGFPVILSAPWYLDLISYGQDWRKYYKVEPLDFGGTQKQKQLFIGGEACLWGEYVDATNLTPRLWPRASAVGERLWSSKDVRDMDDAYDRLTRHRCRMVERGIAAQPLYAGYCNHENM
inactive: [1] 0.012 | filanesib -0.092 | zotarolimus -0.042 | idasanutlin 0.018 | alisertib -0.058 | [2] 0.017 | gefitinib 0.005 | [3] 0.044 | lapatinib -0.001 | pictilisib 0.021

GLCCI1 (UniProt Q86VQ1)
Sequence of UniProt Q86VQ1 (Q86VQ1 whole entry, looked up): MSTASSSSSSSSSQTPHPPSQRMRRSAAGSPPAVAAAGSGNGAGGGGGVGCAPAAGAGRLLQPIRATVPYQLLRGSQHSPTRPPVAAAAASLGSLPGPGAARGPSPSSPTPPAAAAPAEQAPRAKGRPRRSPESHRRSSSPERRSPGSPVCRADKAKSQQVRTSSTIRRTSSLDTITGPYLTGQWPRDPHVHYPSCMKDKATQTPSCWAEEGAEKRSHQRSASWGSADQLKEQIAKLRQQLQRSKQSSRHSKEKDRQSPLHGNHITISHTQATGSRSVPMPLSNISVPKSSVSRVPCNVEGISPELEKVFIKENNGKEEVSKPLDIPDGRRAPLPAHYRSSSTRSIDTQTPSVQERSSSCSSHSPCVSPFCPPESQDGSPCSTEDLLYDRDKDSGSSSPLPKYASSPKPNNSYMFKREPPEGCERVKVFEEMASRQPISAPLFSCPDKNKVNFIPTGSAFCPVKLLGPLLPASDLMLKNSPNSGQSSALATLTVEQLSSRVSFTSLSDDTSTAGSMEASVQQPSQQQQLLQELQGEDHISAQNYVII
inactive: [1] 0.009 | filanesib 0.052 | zotarolimus 0.067 | idasanutlin 0.11 | alisertib -0.025 | [2] -0.096 | gefitinib 0.109 | [3] 0.083 | lapatinib -0.02 | pictilisib -0.039

GTF2A2 (UniProt P52657)
Sequence of UniProt P52657 (P52657 whole entry, looked up): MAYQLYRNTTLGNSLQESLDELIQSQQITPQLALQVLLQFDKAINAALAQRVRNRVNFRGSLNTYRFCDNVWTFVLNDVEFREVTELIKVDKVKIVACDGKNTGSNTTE
inactive: [1] -0.067 | filanesib -0.043 | zotarolimus -0.006 | idasanutlin -0.036 | alisertib 0.018 | [2] 0.044 | gefitinib -0.028 | [3] 0.032 | lapatinib -0.042 | pictilisib 0.041

HIP1R (UniProt O75146)
Sequence of UniProt O75146 (O75146 whole entry, looked up): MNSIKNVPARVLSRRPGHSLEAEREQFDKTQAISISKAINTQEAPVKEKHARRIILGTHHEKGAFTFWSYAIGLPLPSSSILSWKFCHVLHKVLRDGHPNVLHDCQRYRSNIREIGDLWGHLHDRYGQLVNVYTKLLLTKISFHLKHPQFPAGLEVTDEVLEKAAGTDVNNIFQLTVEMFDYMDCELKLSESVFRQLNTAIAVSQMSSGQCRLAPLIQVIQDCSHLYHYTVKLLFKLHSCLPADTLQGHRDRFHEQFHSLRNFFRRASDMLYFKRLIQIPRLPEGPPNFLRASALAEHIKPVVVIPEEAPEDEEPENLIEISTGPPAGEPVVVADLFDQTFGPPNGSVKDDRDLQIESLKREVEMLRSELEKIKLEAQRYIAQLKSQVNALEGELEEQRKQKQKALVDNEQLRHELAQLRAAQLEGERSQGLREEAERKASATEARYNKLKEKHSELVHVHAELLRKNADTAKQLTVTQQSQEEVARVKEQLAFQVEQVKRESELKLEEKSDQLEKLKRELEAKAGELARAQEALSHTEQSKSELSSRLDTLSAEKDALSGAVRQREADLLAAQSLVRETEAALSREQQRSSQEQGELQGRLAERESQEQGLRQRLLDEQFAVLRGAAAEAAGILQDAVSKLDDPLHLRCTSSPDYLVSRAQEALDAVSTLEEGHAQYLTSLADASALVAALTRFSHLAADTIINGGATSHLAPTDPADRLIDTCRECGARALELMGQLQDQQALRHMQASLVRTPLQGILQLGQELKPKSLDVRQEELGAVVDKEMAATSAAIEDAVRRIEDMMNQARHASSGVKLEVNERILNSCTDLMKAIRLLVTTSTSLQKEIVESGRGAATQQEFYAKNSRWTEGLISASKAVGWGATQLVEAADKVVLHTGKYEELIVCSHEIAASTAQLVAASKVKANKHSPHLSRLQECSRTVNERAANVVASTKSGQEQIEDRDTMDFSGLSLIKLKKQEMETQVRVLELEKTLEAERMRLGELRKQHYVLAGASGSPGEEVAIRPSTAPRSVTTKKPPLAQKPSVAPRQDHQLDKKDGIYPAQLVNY
inactive: [1] -0.011 | filanesib -0.039 | zotarolimus -0.034 | idasanutlin -0.046 | alisertib 0.114 | [2] 0.027 | gefitinib -0.025 | [3] 0 | lapatinib -0.041 | pictilisib -0.011

HIC2 (UniProt Q96JB3)
inactive: [1] -0.067 | filanesib 0.226 | zotarolimus -0.012 | idasanutlin 0.238 | alisertib -0.057 | [2] -0.386 | gefitinib -0.073 | [3] -0.066 | lapatinib 0.207 | pictilisib -0.052

IFT74 (UniProt Q96LB3)
Sequence of UniProt Q96LB3 (Q96LB3 whole entry, looked up): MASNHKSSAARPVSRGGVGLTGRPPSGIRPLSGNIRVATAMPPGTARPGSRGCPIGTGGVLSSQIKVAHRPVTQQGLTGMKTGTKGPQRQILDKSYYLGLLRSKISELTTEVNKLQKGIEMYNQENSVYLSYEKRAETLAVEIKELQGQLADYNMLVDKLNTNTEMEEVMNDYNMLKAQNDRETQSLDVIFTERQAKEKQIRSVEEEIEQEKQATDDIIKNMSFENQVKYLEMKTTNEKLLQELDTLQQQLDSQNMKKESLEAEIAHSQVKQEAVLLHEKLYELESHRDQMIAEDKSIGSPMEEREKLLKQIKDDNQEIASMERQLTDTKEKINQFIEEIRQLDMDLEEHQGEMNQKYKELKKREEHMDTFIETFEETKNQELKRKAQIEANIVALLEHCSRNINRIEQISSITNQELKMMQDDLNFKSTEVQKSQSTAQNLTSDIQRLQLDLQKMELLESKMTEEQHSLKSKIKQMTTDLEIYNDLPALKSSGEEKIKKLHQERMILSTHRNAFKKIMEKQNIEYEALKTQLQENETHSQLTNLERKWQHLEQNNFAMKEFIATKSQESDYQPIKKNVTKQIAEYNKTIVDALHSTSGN
inactive: [1] 0.083 | filanesib -0.014 | zotarolimus 0.019 | idasanutlin -0.058 | alisertib -0.102 | [2] 0.339 | gefitinib 0.035 | [3] 0.024 | lapatinib -0.025 | pictilisib 0.052

GTF2B (UniProt Q00403)
Sequence of UniProt Q00403 (Q00403 whole entry, looked up): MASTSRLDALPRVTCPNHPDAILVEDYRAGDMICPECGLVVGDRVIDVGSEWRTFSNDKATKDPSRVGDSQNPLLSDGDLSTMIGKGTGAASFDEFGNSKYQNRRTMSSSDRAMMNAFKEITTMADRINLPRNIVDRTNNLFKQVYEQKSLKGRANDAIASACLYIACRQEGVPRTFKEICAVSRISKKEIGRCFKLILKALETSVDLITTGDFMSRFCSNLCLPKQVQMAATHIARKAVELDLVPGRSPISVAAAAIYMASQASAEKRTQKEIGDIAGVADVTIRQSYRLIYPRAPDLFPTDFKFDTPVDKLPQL
inactive: [1] 0.046 | filanesib -0.018 | zotarolimus 0.054 | idasanutlin -0.085 | alisertib -0.037 | [2] -0.001 | gefitinib 0.02 | [3] -0.006 | lapatinib -0.047 | pictilisib -0.025

GEMIN6 (UniProt Q8WXD5)
Sequence of UniProt Q8WXD5 (Q8WXD5 whole entry, looked up): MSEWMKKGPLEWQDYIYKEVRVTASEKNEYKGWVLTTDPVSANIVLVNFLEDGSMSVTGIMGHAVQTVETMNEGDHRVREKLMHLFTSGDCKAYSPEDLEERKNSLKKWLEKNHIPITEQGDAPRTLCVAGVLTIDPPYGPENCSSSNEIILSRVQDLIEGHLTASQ
inactive: [1] 0.001 | filanesib 0.005 | zotarolimus 0.154 | idasanutlin 0.071 | alisertib -0.019 | [2] 0.006 | gefitinib -0.003 | [3] 0.096 | lapatinib -0.077 | pictilisib 0.064

GTF2A1 (UniProt P52655)
Sequence of UniProt P52655 (P52655 whole entry, looked up): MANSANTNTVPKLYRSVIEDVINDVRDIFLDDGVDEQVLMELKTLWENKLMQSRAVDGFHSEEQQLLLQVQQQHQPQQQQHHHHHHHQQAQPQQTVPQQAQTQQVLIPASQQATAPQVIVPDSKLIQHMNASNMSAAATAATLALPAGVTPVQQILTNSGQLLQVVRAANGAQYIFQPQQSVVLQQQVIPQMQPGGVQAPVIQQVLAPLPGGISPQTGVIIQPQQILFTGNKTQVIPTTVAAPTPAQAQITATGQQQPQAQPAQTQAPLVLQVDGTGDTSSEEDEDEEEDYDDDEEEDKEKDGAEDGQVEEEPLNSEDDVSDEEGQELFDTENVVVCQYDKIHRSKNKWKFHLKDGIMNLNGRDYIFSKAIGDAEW
inactive: [1] -0.102 | filanesib 0.031 | zotarolimus 0 | idasanutlin 0.012 | alisertib -0.126 | [2] -0.069 | gefitinib 0.111 | [3] 0.043 | lapatinib 0.006 | pictilisib 0.012

HMG20A (UniProt Q9NP66)
inactive: [1] -0.045 | filanesib 0.05 | zotarolimus 0.078 | idasanutlin -0.21 | alisertib -0.016 | [2] 0.147 | gefitinib 0.065 | [3] -0.021 | lapatinib -0.088 | pictilisib 0.145

GABPA (UniProt Q06546)
Sequence of UniProt Q06546 (Q06546 whole entry, looked up): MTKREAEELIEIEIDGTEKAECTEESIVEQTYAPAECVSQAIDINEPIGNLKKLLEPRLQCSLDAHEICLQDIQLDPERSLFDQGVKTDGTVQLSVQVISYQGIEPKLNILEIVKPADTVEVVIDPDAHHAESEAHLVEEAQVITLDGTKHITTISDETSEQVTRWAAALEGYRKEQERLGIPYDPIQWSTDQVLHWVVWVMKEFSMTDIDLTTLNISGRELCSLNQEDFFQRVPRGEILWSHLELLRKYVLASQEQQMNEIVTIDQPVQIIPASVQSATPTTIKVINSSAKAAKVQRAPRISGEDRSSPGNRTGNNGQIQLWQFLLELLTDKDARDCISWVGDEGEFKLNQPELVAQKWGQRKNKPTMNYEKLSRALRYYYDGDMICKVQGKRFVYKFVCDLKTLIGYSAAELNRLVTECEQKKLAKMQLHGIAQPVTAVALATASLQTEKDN
inactive: [1] 0.01 | filanesib -0.111 | zotarolimus 0.063 | idasanutlin -0.025 | alisertib -0.002 | [2] -0.134 | gefitinib 0.032 | [3] 0.029 | lapatinib 0.048 | pictilisib 0.02
